Experimental data as given in PubChem BioAssay.
Activity calls are given as the source filed them.

How the values were obtained:
[1] = target: Albumin (Bos taurus) (UniProt P02769); test: bovine serum albumin binders on microarray, profiling panel, artefact control for SMM control protein annotation, biochemical, small-molecule microarray, Alexa647 label, 635/667 nm fluorescence (AID 1118); settings: BSA-A647 binding, fluorescence 635 nm, higher = more signal;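 note: score merges 667 nm emission intensity and signal-to-noise per printed compound spot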
Albumin (Bos taurus), sequence (P02769 whole entry, looked up): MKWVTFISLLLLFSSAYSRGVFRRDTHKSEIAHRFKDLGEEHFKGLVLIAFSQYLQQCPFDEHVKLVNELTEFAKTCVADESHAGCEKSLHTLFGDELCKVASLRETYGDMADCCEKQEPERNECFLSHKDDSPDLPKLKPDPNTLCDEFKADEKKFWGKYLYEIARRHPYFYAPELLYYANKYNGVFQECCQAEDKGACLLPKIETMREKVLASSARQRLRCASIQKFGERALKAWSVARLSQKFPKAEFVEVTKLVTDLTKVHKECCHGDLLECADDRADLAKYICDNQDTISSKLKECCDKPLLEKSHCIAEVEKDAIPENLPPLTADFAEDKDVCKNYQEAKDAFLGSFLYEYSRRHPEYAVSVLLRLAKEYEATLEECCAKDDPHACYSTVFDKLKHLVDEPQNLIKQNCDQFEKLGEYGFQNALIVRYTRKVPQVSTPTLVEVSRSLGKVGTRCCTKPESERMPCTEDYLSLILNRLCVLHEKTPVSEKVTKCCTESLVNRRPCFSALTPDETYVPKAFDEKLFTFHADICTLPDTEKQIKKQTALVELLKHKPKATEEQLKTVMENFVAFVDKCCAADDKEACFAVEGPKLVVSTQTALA

[2] = small-molecule microarray binders of probe aXIP, primary screen, biochemical, NeuroSMM set, 635/667 nm fluorescence (AID 1119); settings: higher = more signal, called active from +8 up or from −8 down;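 note: probe is the protein aXip251-270 applied at 1 µg/mL to compound-printed slides; binding of probe to printed compounds measured as 667 nm fluorescence plus signal to noise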
[3] = small-molecule binders of probe aNOTCH3, primary screen, biochemical, small-molecule microarray, 635/667 nm fluorescence (AID 1120); settings: higher = more signal;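 note: probe is a biotin-tagged antibody raised against NOTCH3 rather than NOTCH3 protein; score merges spot fluorescence near 667 nm with spot signal to noise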
[4] = small-molecule binders of probe aNOTCH2, primary screen, biochemical, small-molecule microarray, 635/667 nm fluorescence (AID 1121); settings: higher = more signal;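 note: score merges feature fluorescence read at 667 nm with its signal to noise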
[5] = target: Carbonic anhydrase 2 (Homo sapiens) (UniProt P00918); test: CAII small-molecule binders, profiling panel, biochemical, small-molecule microarray, Alexa647-labelled CAII (AID 1122); settings: CAII-A647 binding fluorescence, higher = more signal
[6] = COS7 lysate on small-molecule microarray, probe aHis, 635 nm (AID 1123); settings: COS7 cell lysate, fluorescence, higher = more signal;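 note: z-score combines 667nm fluorescence intensity with signal-to-noise per printed compound spot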
[7] = compound binding in COS7 lysate, probe aLAP1, primary screen, cell lysate, small-molecule microarray (AID 1124); settings: probe aLAP1, fluorescence, higher = more signal;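 note: lysate comes from COS7 cells expressing LAP1 and is applied at 0.3 µg/mL; score merges spot fluorescence near 667 nm with signal-to-noise over triplicate slides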
[8] = tested on: Sam68 (KHDRBS1); test: Sam68 small-molecule binders, primary screen, biochemical, small-molecule microarray, 635 nm fluorescence (AID 1125); settings: small-molecule microarray binding, higher = more signal;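 note: score merges 667 nm channel intensity with signal to noise over triplicate slides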
[9] = tested on: Chordin-like protein 2 (CHRDL2); test: CHRDL2 small-molecule binders, primary screen, biochemical, small-molecule microarray, 635 nm fluorescence (AID 1126); settings: small-molecule microarray binding, fluorescence 635 nm; higher = more signal;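 note: printed compound slides probed with Chrdl2 protein at 4 µg/mL for 1 h at 4 C; score merges 667 nm emission intensity with signal to noise over three replicate slides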
[10] = target: Concanavalin-A (Canavalia ensiformis) (UniProt P02866); test: ConA small-molecule binders, primary screen, artefact control for SMM control protein annotation, biochemical, small-molecule microarray, Alexa647 label, 635 nm (AID 1127); settings: ConA-A647 binding fluorescence, higher = more signal;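 note: z combines 667 nm emission intensity with signal-to-noise across three replicate slides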
Concanavalin-A (Canavalia ensiformis), sequence (P02866 whole entry, looked up): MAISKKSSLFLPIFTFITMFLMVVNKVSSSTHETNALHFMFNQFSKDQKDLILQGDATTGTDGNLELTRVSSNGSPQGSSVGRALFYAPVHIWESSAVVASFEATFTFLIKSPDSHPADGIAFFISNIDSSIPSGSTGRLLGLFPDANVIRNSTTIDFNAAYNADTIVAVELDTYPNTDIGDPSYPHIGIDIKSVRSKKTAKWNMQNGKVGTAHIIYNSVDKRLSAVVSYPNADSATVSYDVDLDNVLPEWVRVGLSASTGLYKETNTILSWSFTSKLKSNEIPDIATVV

Compound	composite z-score [1]	composite Z-score [2]	composite z-score [3]	composite z-score [4]	composite z-score [5]	composite z-score [6]	composite z-score [7]	composite z-score [8]	composite z-score [9]	composite z-score [10]
COCCOC(=O)N1C(=O)[C@@]2(c3cc(C#Cc4ccc(OC)cc4)ccc31)[C@H](C(=O)Nc1nc3ccccc3s1)[C@H]1C(=O)O[C@H](c3ccccc3)[C@H](c3ccccc3)N1[C@@H]2c1ccccc1OCCO	0.545	-0.331 (inactive)	0.124	0.159	0.547	0.874	0.304	0.997	0.649	1.11
CCCCCN1CC=CC23O[C@@H]4C=CCOC(=O)[C@@H]4[C@H]2C(=O)N(CCCCCO)[C@@H]3C1=O (stereo not given in full)	0.994	0.358 (inactive)	-0.137	-0.146	0.854	0.263	0.0344	-0.172	-1.31	-0.56
Cc1c(-c2ccc(-c3ccc(Cl)c(Cl)c3)o2)nc(-c2ccccc2)c2c1CO[Si]2(C(C)C)C(C)C	0.734	-0.0877 (inactive)	-0.122	-0.148	0.181	0.356	-0.213	0.295	-0.18	0.248
C=CCN1C(=O)[C@]2(O[C@H](CCn3cc([C@H](O)c4ccccc4)nn3)[C@@H]([Si](C)(C)c3ccc(OC)cc3)[C@@H]2C)c2cc(N3C(=O)c4cccc5cccc3c45)ccc21	0.626	0.783 (inactive)	-0.141	-0.126	0.522	0.515	0.389	0.598	-0.693	0.471
CN(C)CCCNC(=O)[C@@]1(Cc2ccccc2I)c2ccccc2C(=O)N(Cc2ccccc2)[C@H]1c1ccc(CO)cc1	-0.6	-0.307 (inactive)	-0.467	-0.247	0.362	3.21	1.41	1.3	0.613	1.09
CCCCN1CC=CC23O[C@@H]4/C=C\CCC(C)OC(=O)C4[C@H]2C(=O)N(C(C)CO)[C@@H]3C1=O (stereo not given in full)	-1.58	0.319 (inactive)	-0.0498	-0.0907	0.822	-0.986	0.103	-0.879	-0.0668	-0.59
COCCOC(=O)N1C(=O)[C@@]2(c3cc(C#CCCO)ccc31)[C@H](C(=O)N1CCc3cc(OC)c(OC)cc3C1)[C@H]1C(=O)O[C@H](c3ccccc3)[C@H](c3ccccc3)N1[C@@H]2c1ccccc1OCCO	0.357	0.471 (inactive)	0.285	0.0401	0.422	1.2	1.01	1.32	0.855	1.13
C=CC[C@@]1(C(=O)O)N=C(c2ccc(OCCCO)cc2)O[C@@H]1c1ccccc1CN=[N+]=[N-]	0.557	-0.632 (inactive)	0.0991	-0.147	0.596	1.9	0.0424	0.826	0.439	1.05
CC(=O)NCCCC[C@@H]1NC(=O)[C@H]2C[C@@H](C(=O)NCCCCCC[N+](C)(C)C)[C@@H](c3ccc(O)cc3)N2C1=O	0.596	0.285 (inactive)	-0.0057	-0.0556	0.676	2.2	0.527	1.17	1.4	0.682
CCCC=C(CCC)[C@@H](NS(=O)(=O)c1ccc(Cl)cc1)c1ccccc1	0.046	-0.0223 (inactive)	-0.056	0.194	0.281	0.829	1.28	0.127	-0.845	0.205
COC(=O)c1c(CC[C@@H](CO)NC(=O)N[C@@H](Cc2ccccc2)Cn2cc(-c3cncn3C)nn2)oc(C(C)=O)c1C(=O)OC	0.979	0.047 (inactive)	0.212	-0.144	0.648	1.95	0.512	1.21	-0.722	1.07
CCCC[C@@H](O)C1=C(COC)Cn2c(=O)n(-c3ccccc3)c(=O)n2[C@H]1CO	-0.0338	0.0894 (inactive)	-0.0967	-0.166	-0.469	-0.162	0.0924	-0.532	-0.0073	-0.698
